# The full list was thinned out, with hits kept by preference.
# VACV E9 pol inh: vaccinia E9 polymerase processive synthesis inhibitors, primary screen, biochemical, absorbance; normalized absorbance, % (test concentration not listed); in vitro processive DNA synthesis, absorbance read-out; active compounds read low; 46,000 compounds, 0.94% hits; in the data active means normalized absorbance mostly below about 85%, no sharp cut-off; inactive means mostly above about 86%
# * hit, by the source's call; ! = not confirmed by another sample.
SMILES,VACV E9 pol inh
O=C(O)c1ccccc1NCc1ccccc1Cl,63.8
N#Cc1c(-c2ccco2)cc(-c2cccs2)nc1OCc1ccc(F)cc1,89.0
CCN1CCN(c2cc(C)c3ccc(OC)cc3n2)CC1,99.0
CCCCC(CC)CN=C(N)NC(N)=NCCCCCCN=C(N)NC(N)=NCC(CC)CCCC (configuration not stated),27.1*
O=C(O)CCC(=O)Nc1cccc(-c2nc3ccccc3[nH]2)c1,99.4
Cc1nn(C)c(C)c1NC(=O)Nc1ccccc1,73.3
C=CCn1c(SCc2nc3ccccc3[nH]2)nnc1-c1ccco1,92.7
CCc1ccc(/C=C2\Sc3ccccc3N(CC(=O)O)C2=O)cc1,66.5*
NS(=O)(=O)c1ccc2nc(NC(=O)c3cccc(C(F)(F)F)c3)sc2c1,100.4
Clc1ccc2oc(-c3ccccc3)cc(=NCCN3CCOCC3)c2c1,96.1
Cc1ccc(C(=O)NC(CC(C)C)C(=O)O)cc1 (configuration not stated),100.4
NS(=O)(=O)c1ccc(Cl)cc1Sc1ccccc1C(=O)O,85.6
COC(=O)C(N=Cc1ccccc1)c1ccccc1 (configuration not stated),104.7
CCn1c2ccccc2c2cc(C=Nc3cccc(C#N)c3)ccc21,77.4*
COc1ccc(C(=O)N2CCN(C(C)C)CC2)cc1,104.7
C(=N\n1cnnc1)/c1ccc(N(c2ccccc2)c2ccccc2)cc1,107.4
O=C(O)CCCC(=O)Nc1ccc(-c2nc3ccccc3[nH]2)cc1,60.0*
Cc1ccc(-c2csc3ncnc(SCCC(=O)O)c23)cc1,96.1
Cc1cc(C)nc(NC(N)=NCCc2c[nH]c3ccccc23)n1,84.9*
Cc1ccc(C=Nc2ccccc2OCc2ccccc2)cc1C,99.7
O=c1c2ccccc2c(C=NCc2cccnc2)c(O)n1-c1ccccc1C(F)(F)F,103.7
CCOC(=O)c1ccc(NC(=O)c2ccc(Cl)cc2)cc1,99.2
CNC(=O)Oc1ccc(-c2nc(CSc3ccc(Cl)cc3)cs2)cc1,102.0
CNc1ncc(Br)nc1Br,87.4
BrCc1ccc(-c2noc(-c3ccncc3)n2)cc1,21.0*
SMILES,VACV E9 pol inh
CC(C)Nc1cc(Br)c2noc3c2c1C(=O)c1ccccc1-3,100.3
COc1ccc2sc(N(CCN(C)C)C(C)=O)nc2c1,99.2
CC(=O)n1c2ccccc2c2c(-c3ccccc3)c(N3CCOCC3)sc21,98.1
CC(=O)OC1C(=O)OC2C1OC(n1ccc(=O)[nH]c1=O)C2OC(C)=O (configuration not stated),101.1
COc1ccc(Cc2nccc3cc(OC)c(OC)cc23)cc1OC,97.0
COc1ccc(CCNC(=O)CSc2nc(N)c3c(C)c(C)sc3n2)cc1,95.1
O=C(CCCN1C(=O)/C(=C\c2ccco2)SC1=S)Nc1ccccc1C(F)(F)F,93.8
CC1CCN(CC(O)Cn2c3ccccc3c3ccccc32)CC1 (configuration not stated),95.9
O=C(O)CCC1CCCCCCCCCCC1,73.9*
CC(=O)n1c(=O)n(C(C)=O)c2ccccc21,89.1
Cc1ccc(O)cc1,100.3
CCOC(=O)C1(C#N)C(N)=C(C#N)C(c2ccccc2)=CC1c1ccccc1 (configuration not stated),99.5
Cc1onc(-c2c(Cl)cccc2Cl)c1NC(=O)N1CCCC1=O,99.4
O=C(O)c1ccccc1NS(=O)(=O)/C=C/c1ccccc1,95.1
CCSC1=C(C#N)C(=O)NC(C(C)C)S1 (configuration not stated),94.5
O=C(NCCO)c1ccc(CSc2nc3sc4c(c3c(=O)[nH]2)CCC4)cc1,98.9
O=C(CSc1nc2ccccc2o1)NC1CCCc2ccccc21 (configuration not stated),103.0
O=C(Nc1ccc(-c2nnc3n2CCCCC3)cc1)c1ccccc1F,100.7
COc1cc2c(cc1OC)CN(C(=O)c1ccco1)CC2,102.0
CC1CCN(C(c2ccccc2)c2ccc3cccnc3c2O)CC1 (configuration not stated),100.9
CSc1nc(-c2ccc(Cl)cc2)nc(SC)c1Cl,89.3
CN(CC(O)Cn1c2ccccc2c2ccccc21)S(=O)(=O)c1ccc(Cl)cc1 (configuration not stated),100.1
COc1ccc(C(=O)CSc2ncccn2)cc1,103.4
CC(C)N1CCN(C(=O)c2ccco2)CC1,104.7
COc1ccc2cc3cc(C(=O)NCCN(C)C)oc3nc2c1,39.9*
SMILES,VACV E9 pol inh
O=C1Nc2ccccc2S/C1=C/Nc1cccc(C(F)(F)F)c1,116.9
CN1C/C(=C\c2ccccc2Cl)C(=O)/C(=C/c2ccccc2Cl)C1,88.0
CCCOC(=O)CN1C(=O)/C(=C/c2ccccc2)SC1=S,85.7
O=C(O)c1ccc2[nH]c3c(c2c1)CSCC3,88.6
C=CCNC(=O)c1sc2cc(Cl)ccc2c1Cl,110.7
CC1CN(C(=O)NC23CC4CC(CC(C4)C2)C3)c2cc(Cl)ccc2O1 (configuration not stated),102.3
CC1CCCCN1C(=O)CSc1ccc2ccccc2c1 (configuration not stated),73.2*
O=C(NCc1cccnc1)c1ccc2nc(-c3ccco3)c(-c3ccco3)nc2c1,97.0
COc1ccc(C(=O)CSC2=NCCCCCC2)cc1,64.6*
Cc1ccc2oc(-c3ccccc3)cc(=NCCN(C)C)c2c1,30.3*
FC(F)(F)Sc1nc2ccccc2[nH]1,95.7
Clc1ccc2oc(-c3ccccc3)cc(=NCC3CCCO3)c2c1 (configuration not stated),59.3*
COc1ccc2c(C)nc(/N=C(\N)NC(C)=O)nc2c1,53.6*
C=CCn1c(/N=C/c2ccc(OCCC(C)C)cc2)nc2ccccc21,99.6
CCOC(=O)Cn1c(=O)oc2cc(S(=O)(=O)NCc3cccc(OC)c3)ccc21,91.3
CCCCN1CN=C(Nc2nc(C)c3ccccc3n2)NC1,96.3
O=C(CSc1nnc2ccccn12)NCCc1ccccc1,89.0
NC(=O)c1ccsc1NC(=O)c1ccc(Br)s1,113.1
CN(C1CCCCC1)S(=O)(=O)c1ccc(C(=O)Nc2nccs2)cc1,88.1
CC1CCCCN1C(=O)CSc1nnc(-c2ccccc2)o1 (configuration not stated),95.3
O=C(Nc1ccncc1)c1cc2c(s1)CCC2,96.8
CCOC(=O)c1c(C)n(CC)c2ccc(O)cc12,100.7
CCCNc1nc2ccccn2c(=O)c1/C=C1\SC(=S)NC1=O,99.7
COc1cccc(C(=O)NCc2ccc3[nH]c4c(c3c2)CCCC4)c1,101.7
CC(C)c1ccc2[nH]c3c(c2c1)CCC/C3=N\O,100.0
SMILES,VACV E9 pol inh
O=C(O)C1CCCN(c2ncnc3c2sc2cccc(F)c23)C1 (configuration not stated),90.2
COc1ccc(CCNC(=O)c2cc3c(=O)[nH]c4ccc(C)cc4c3s2)c(OC)c1,101.6
COc1ccc2nc(C)cc(OCC(=O)Nc3cc(C)cc(C)c3)c2c1,101.0
NC(=NCc1ccccc1)NC(=O)c1nc(Cl)c(N)nc1N,59.1*!
CCOC(=O)c1c(C)n(Cc2ccccc2)c2ccc(OC(C)=O)cc12,99.6
N#Cc1ccc(CSC2=NCCN2)cc1,70.6*
COc1ccc2c(c1)c1ccccc1n2C,67.3*
CCSC1=C(C#N)C(=O)NC(c2ccc(OC)cc2)S1 (configuration not stated),101.3
OC(CN1CCN(c2cccc(Cl)c2)CC1)Cn1c2ccccc2c2ccccc21 (configuration not stated),99.8
CC(CCc1ccccc1)NCc1ccco1 (configuration not stated),102.1
COC(=O)c1ccccc1C(=O)c1ccccc1,91.8

# Assay outcomes as filed in PubChem.
